“And” between values parts separate entries of the source, which are not always exact repeats. Identical values can stand only once. The source made the active and inactive calls. How the source made its calls: active means hit-call score of the fitted dose curve at least 0.9, where 1 is the maximum; inactive means score below 0.9.
Key:
[1] = read-out: Human Leukocyte Antigen - DR isotype (HLADR), HLA-DRA (gene 3122); test: BSK_BE3C_HLADR: BioMAP Diversity Plus: BE3C Assay for Human Leukocyte Antigen - DR isotype (HLADR) Biomarker Activity (AID 2283032); settings: primary human bronchial epithelial cells; actives raise or lower the signal
How it was run: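 Human primary bronchial epithelial cells (BE3C system) exposed to compound for 24 hours; cell-surface HLA-DR measured by ELISA, fitted bidirectionally relative to DMSO. Total protein by SRB in parallel cultures tracked cytotoxicity.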

[2] = read-out: Vascular cell adhesion molecule 1 (VCAM1), VCAM1 (gene 7412); test: BSK_4H_VCAM1: BioMAP Diversity Plus: 4H Assay for Vascular cell adhesion molecule 1 (VCAM1) Biomarker Activity (AID 2283033); settings: primary human endothelial cells (HUVEC); actives raise or lower the signal
How it was run: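 Primary human umbilical vein endothelial cells, 4H stimulation system, treated for 24 h; cell-surface VCAM-1 quantified by ELISA. Bidirectional fitting against DMSO; cytotoxicity tracked by SRB total-protein staining in parallel cultures.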

[3] = read-out: Interferon-gamma inducible Protein 10 (IP10), CXCL10 (gene 3627); test: BSK_BE3C_IP10: BioMAP Diversity Plus: BE3C Assay for Interferon-gamma inducible Protein 10 (IP10) Biomarker Activity (AID 2283034); settings: primary human bronchial epithelial cells; actives raise or lower the signal
How it was run: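 Primary human bronchial epithelial cells, with IP-10 measured by ELISA 24 hours after chemical dosing. Bidirectional fit against DMSO; cytotoxicity checked by SRB total protein staining in parallel cultures.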

[4] = read-out: Monokine induced gamma interferon (MIG), CXCL9 (gene 4283); test: BSK_BE3C_MIG: BioMAP Diversity Plus: BE3C Assay for Monokine induced gamma interferon (MIG) Biomarker Activity (AID 2283035); settings: primary human bronchial epithelial cells; actives raise or lower the signal
How it was run: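 MIG level was determined by ELISA after 24 h chemical treatment of primary human bronchial epithelial cells. Values were fitted bidirectionally with DMSO as the negative control and activity baseline.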

[5] = read-out: Transforming growth factor beta 1 (TGFb1), TGFB1 (gene 7040); test: BSK_BE3C_TGFb1: BioMAP Diversity Plus: BE3C Assay for Transforming growth factor beta 1 (TGFb1) Biomarker Activity (AID 2283036); settings: primary human bronchial epithelial cells; actives raise or lower the signal
How it was run: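 Primary human bronchial epithelial cells dosed with chemical; TGF-b1 measured by ELISA 24 h after dosing. Bidirectional curve fitting against DMSO negative control; SRB total-protein staining in parallel cultures gauged cytotoxicity.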

[6] = read-out: Plasminogen activator inhibitor-1 (PAI1), SERPINE1 (gene 5054); test: BSK_BE3C_PAI1: BioMAP Diversity Plus: BE3C Assay for Plasminogen activator inhibitor-1 (PAI1) Biomarker Activity (AID 2283037); settings: primary human bronchial epithelial cells; actives raise or lower the signal
How it was run: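 Primary human bronchial epithelial cells (BE3C system) exposed 24 h; PAI-1 quantified by ELISA. Parallel sulforhodamine B staining of total protein flags cytotoxicity. Bidirectional fit versus DMSO.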

[7] = read-out: urokinase plasminogen activator (uPA), PLAU (gene 5328); test: BSK_BE3C_uPA: BioMAP Diversity Plus: BE3C Assay for urokinase plasminogen activator (uPA) Biomarker Activity (AID 2283038); settings: primary human bronchial epithelial cells; actives raise or lower the signal
How it was run: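 Bronchial epithelial cells (human, primary); chemical 24 h; uPA by ELISA; bidirectional fit vs DMSO. SRB (0.1%, after 10% TCA fixation, 560 nm) in parallel cultures for cytotoxicity.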

[8] = read-out: Urokinase-type plasminogen activator receptor (uPAR), PLAUR (gene 5329); test: BSK_BE3C_uPAR: BioMAP Diversity Plus: BE3C Assay for Urokinase-type plasminogen activator receptor (uPAR) Biomarker Activity (AID 2283039); settings: primary human bronchial epithelial cells; actives raise or lower the signal
How it was run: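 Primary human bronchial epithelial cells dosed for 24 h; uPAR quantified by ELISA with bidirectional fitting against DMSO. Overt cytotoxicity assessed in parallel cultures by SRB total-protein staining (0.1% SRB, 560 nm).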

[9] = read-out: Interleukin-6 (IL6), IL6 (gene 3569); test: BSK_CASM3C_IL6: BioMAP Diversity Plus: CASM3C Assay for Interleukin-6 (IL6) Biomarker Activity for (AID 2283040); settings: primary human coronary artery smooth muscle cells; actives raise or lower the signal
[10] = read-out: Tissue plasminogen activator (tPA), PLAT (gene 5327); test: BSK_BE3C_tPA: BioMAP Diversity Plus: BE3C Assay for Tissue plasminogen activator (tPA) Biomarker Activity (AID 2283041); settings: primary human bronchial epithelial cells; actives raise or lower the signal
How it was run: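 Primary human bronchial epithelial cells in the BE3C system, exposed to compound for 24 h. tPA was quantified by ELISA; DMSO served as baseline, with gain or loss of signal fitted. Cytotoxicity checked in parallel cultures by SRB total-protein staining.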

Measured: AC50

N#Cc1nn(-c2c(Cl)cc(C(F)(F)F)cc2Cl)c(N)c1S(=O)C(F)(F)F (stereo unspecified)
active: [1] 14.2 µM | [2] 20 µM | [3] 23.2 µM | [4] 28.3 µM | [6] 20 µM
inactive: [5] | [7] | [8] | [9] | [10]

CC1COC(Cn2cncn2)(c2ccc(Oc3ccc(Cl)cc3)cc2Cl)O1 (stereo unspecified)
active: [1] 20 µM | [2] 32.2 µM | [3] 31.7 µM | [4] 29.3 µM | [6] 20 µM | [7] 20 µM | [8] 30.3 µM
inactive: [5] | [9]

C=CCC1=C(C)[C@@H](OC(=O)[C@@H]2[C@@H](C=C(C)C)C2(C)C)CC1=O
active: [1] 20 µM | [3] 30.6 µM | [6] 29.5 µM | [7] 26.7 µM
inactive: [2] | [4] | [5] | [8] | [9]

C#CCOS(=O)OC1CCCCC1Oc1ccc(C(C)(C)C)cc1 (stereo unspecified)
inactive: [5] | [9]
active: [1] 13.8 µM | [2] 26.8 µM | [3] 16.3 µM | [4] 25.5 µM | [6] 18.4 µM | [7] 27 µM | [8] 20 µM | [10] 13.2 µM

COc1nc(C)nc(NC(=O)NS(=O)(=O)c2ccccc2CCC(F)(F)F)n1
inactive: [1] | [2] | [3] | [4] | [5] | [6] | [7] | [8] | [9] | [10]

CON(C)C(=O)Nc1ccc(Cl)c(Cl)c1
inactive: [1] | [2] | [3] | [4] | [5] | [6] | [7] | [8] | [9]

C=CC1(C)OC(=O)N(c2cc(Cl)cc(Cl)c2)C1=O (stereo unspecified)
inactive: [1] | [2] | [3] | [4] | [5] | [6] | [7] | [8] | [9]

CCCC1COC(Cn2cncn2)(c2ccc(Cl)cc2Cl)O1 (stereo unspecified)
inactive: [1] | [2] | [3] | [4] | [5] | [6] | [7] | [8] | [9]

OC(c1ccc(Cl)cc1)(c1cncnc1)c1ccccc1Cl (stereo unspecified)
active: [1] 25.9 µM | [3] 30.3 µM
inactive: [2] | [4] | [5] | [6] | [7] | [8] | [9]

CN(C)C(=S)SSC(=S)N(C)C
inactive: [9]
active: [1] 8.69 µM | [2] 29.3 µM | [3] 10.7 µM | [4] 11.2 µM | [5] 12.9 µM | [6] 27.1 µM | [7] 7.75 µM | [8] 9.65 µM

CC(C)(C)c1ccc(CSc2cnn(C(C)(C)C)c(=O)c2Cl)cc1
inactive: [2] | [4] | [7] | [8] | [9] | [10]
active: [1] 7.02 µM | [3] 23.5 µM | [5] 0.832 µM | [6] 14.2 µM

N#Cc1cc(Br)c(O)c(Br)c1
inactive: [4] | [5] | [7] | [8] | [9]
active: [1] 11.9 µM | [2] 32 µM | [3] 23.5 µM | [6] 12.8 µM

CCNc1nc(Cl)nc(NCC)n1
inactive: [1] | [2] | [3] | [4] | [5] | [6] | [7] | [8] | [9]

CCOP(=S)(OCC)SCn1c(=O)oc2cc(Cl)ccc21
active: [2] 26.1 µM | [8] 0.147 µM
inactive: [1] | [3] | [4] | [5] | [6] | [7] | [9] | [10]

CCCN(CCC)c1c([N+](=O)[O-])cc(S(N)(=O)=O)cc1[N+](=O)[O-]
active: [1] 35 µM [middle of 4 runs] | [2] 38.1 µM [middle of 4 runs] | [3] 36.9 µM [middle of 4 runs] | [4] 38.4 µM [middle of 4 runs] | [5] 31.3 µM and 31.1 µM and 36.7 µM | [6] 34.2 µM [middle of 4 runs] | [7] 33.6 µM [middle of 4 runs] | [8] 38.1 µM [middle of 4 runs] | [9] 35.2 µM [middle of 4 runs] | [10] 30.3 µM [middle of 4 runs]
